Screens as filed in PubChem.
A selection: hits, their analogues and other compounds. The true share with any hit is near 11%.
IMPase inh: membrane-permeable compound that blocks inositol monophosphatase. P97697. CHO-M1 cells, IP1 accumulation, HTRF TR-FRET ratio. inhibition (IP1 accumulation), % at 46.1 µM. 120,000 tested, under 10 active; active means well fitted curve in the direction sought with a large enough effect in the signal ratio, not every such curve was filed as active; inconclusive means small, poorly fitted or top-dose-only effect, or a change in a side signal; inactive means no such curve, though single readings can be large or run the other way; the % refers to the signal ratio;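 further: cells stimulated with carbachol in lithium chloride buffer; plate controls were DMSO basal wells for no effect and reference inhibitor wells for full effect; higher means more IMPase inhibition seen as more IP1 and lower FRET ratio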
Target sequence (P97697 whole entry, looked up): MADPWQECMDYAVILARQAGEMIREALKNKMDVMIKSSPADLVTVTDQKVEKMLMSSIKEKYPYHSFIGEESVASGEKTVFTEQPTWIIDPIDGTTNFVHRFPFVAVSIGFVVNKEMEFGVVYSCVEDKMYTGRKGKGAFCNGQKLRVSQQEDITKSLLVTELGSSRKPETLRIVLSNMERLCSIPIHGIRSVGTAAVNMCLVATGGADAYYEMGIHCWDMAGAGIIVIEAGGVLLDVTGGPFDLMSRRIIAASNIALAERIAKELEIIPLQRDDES
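Measured: the HTRF emission ratio (665/620 nm) plus the 620 nm donor channel, each fitted to the Hill equation to give AC50. Cells were CHO-M1 given compounds up to 46 uM and a 30 min carbachol stimulation at 37C.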
HPGD block: inhibitors of human 15-hydroxyprostaglandin dehydrogenase (HPGD); P15428; hit rate 4.3% among 150,000; purified HPGD, NADH fluorescence kinetic, PGE2 substrate; AID 894; Potency, µM, inactives show at the top dose activity change, negative = inhibition, usual class: inhibitors; active means well fitted inhibition curve with a large enough effect, not every such curve was filed as active; inconclusive means small, poorly fitted or top-dose-only effect, or another doubt; inactive means no such curve, though single readings can be large or run the other way; further: potency means the concentration at half of the fitted maximal effect
Target sequence (P15428 whole entry, looked up): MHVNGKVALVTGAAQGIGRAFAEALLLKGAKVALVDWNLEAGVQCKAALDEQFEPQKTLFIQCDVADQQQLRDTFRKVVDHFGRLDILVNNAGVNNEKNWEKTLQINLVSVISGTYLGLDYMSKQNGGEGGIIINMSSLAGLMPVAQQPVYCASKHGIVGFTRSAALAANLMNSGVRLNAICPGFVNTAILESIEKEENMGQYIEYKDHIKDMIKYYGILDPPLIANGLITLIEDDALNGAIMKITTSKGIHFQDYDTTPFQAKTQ
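20 nM HPGD preincubated 15 min at room temperature with compound in 50 mM Tris-HCl pH 8, 0.01% Tween 20. Started with 1 mM NAD+ and 30 uM prostaglandin E2; NADH fluorescence (360/450 nm) read 5 times over 30-s intervals, last minus first.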
IMPase Li cell: cell-permeable IMPase inhibitors with lithium potentiation | hit rate 0.35% among 210,000 | CHO-M1 cells, IP1 TR-FRET (IP-One), carbachol + lithium | Potency, µM (top dose mostly 59.4 µM), inactives show at the top dose activity, negative = IMPase inhibition, usual class: inhibitors;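 further: IP1 builds up when IMPase is blocked and the TR-FRET signal falls; potency means the concentration at half of the fitted maximal effect; plate controls were basal vehicle for no effect and high inhibitor control for full effect; nearly all actives have a fitted effect of over 50% in size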
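Concentration–response in CHO-M1 cells, lithium-potentiated; 30 min at 37C. IP1 detected by competitive TR-FRET after 10 min lysis at RT. Hill-fitted AC50.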
NPSR antag: blocks cAMP signaling of the human neuropeptide S receptor; Q6W5P4; Potency, µM (highest dose often 38.3 µM), for inactives: at the top dose activity change, negative = inhibition, hits mostly inhibitors; AID 1461; CHO-NPSR cells, cAMP TR-FRET, antagonist mode; hit rate 1% among 220,000; further: potency means the concentration at half of the fitted maximal effect; nearly all actives have a fitted effect of over 50% in size
ALDH1A1 block: ALDH1A1 (human) enzyme inhibition | hit rate 7.3% among 220,000 | Purified ALDH1A1, NADH fluorescence, propionaldehyde substrate | Potency, µM (doses to about 75.3 µM), without a hit: at the highest dose activity, negative = inhibition, most hits filed as inhibitors; active means well fitted inhibition curve with a large enough effect, not every such curve was filed as active; inconclusive means small, poorly fitted or top-dose-only effect, or another doubt; inactive means no such curve, though single readings can be large or run the other way;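 further: potency means the concentration at half of the fitted maximal effect; plate controls were no enzyme wells and a reference inhibitor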
PNC inhibitor: blocks assembly of the perinucleolar compartment; PC3M PTB-GFP, PNC prevalence imaging, 16 h; active compounds read low; activity change (PNC), negative = inhibition, % at 10 µM; hit rate 3.1% among 140,000; AID 2417;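 active means readout at or below -70, meaning at least 70% loss of cells showing the perinucleolar compartment, a nuclear body marking cancer cells; inconclusive means readout between -30 and a set limit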;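 further: plate controls were DMSO wells for no effect and camptothecin positive control wells for full effect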
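Read-out is percentage of cells bearing a perinucleolar compartment, from automated 20x imaging of fixed, Hoechst-stained PC3M PTB-GFP cells. Cells were seeded 4 h, then exposed 16 h to compound (23 nl of library stock) in duplicate plates.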
* = called active by the depositor; ? = inconclusive; / = not tested or not shown; [ ] = dose if it differs, or a comment. Unless noted, the call rests on the fitted dose curve; in most records, active means well fitted curve in the direction sought with a large enough effect; inconclusive means small, poorly fitted or top-dose-only effect, or another doubt; inactive means no such curve, though single readings can be large; an effect the other way counts as inactive or inconclusive. Unless noted, on the % scale 0 is the no-effect control and ±100 the full control effect.

SMILES	IMPase inh	HPGD block	IMPase Li cell	NPSR antag	ALDH1A1 block	PNC inhibitor
O=C(/C=C/c1ccc(Cl)cc1)NC(=S)Nc1ccc(CN2CCOCC2)cc1	/	-23%	-12%	16%	-3%	-25
CCN=c1scc(-c2ccc3c(c2)NC(=O)CO3)n1N=C1CCCC1	7	16µM*	9%[38.3 µM]	-17%[46.1 µM]	?	-10
CSC1=C(C#N)C2(CCCC2)C(C#N)=C(N)N1	-1	-5%	-3%[38.3 µM]	-15%[46.1 µM]	?	23
CC(C)C(NC(=S)Nc1ccccc1)C(=O)O (configuration not stated)	/	32µM*	-1%	26%	4%	?
O=C(O)c1ccccc1NS(=O)(=O)c1ccc2c3c(cccc13)C(=O)N2	-4	-11%	4%[38.3 µM]	5%[46.1 µM]	-3%	7
COc1cc(N2CCCC2)c(OC)cc1C=O	/	/	10%	43%	?	/
c1coc(-c2ncc[nH]2)c1	1	-11%	-7%[38.3 µM]	6%[46.1 µM]	18µM*	-97*
Cc1ccc(S(=O)(=O)NCC2CCC(C(=O)NCc3ccc4c(c3)OCO4)CC2)cc1 (configuration not stated)	-3	-11%	21%[38.3 µM]	-9%[46.1 µM]	7.1µM*	1
C=CCOc1c(Br)cc(/C=N/n2c(CC)n[nH]c2=S)cc1Br	/	3.2µM*	19%	-39%	8%	-24
CCn1c(O)c(N=NC(=S)NCC2CCCO2)c2ccccc21 (configuration not stated)	/	/	2%	7.9µM*	0.5µM*	/
COc1ccc(N(CC(=O)Nc2cc(C)ccc2C)S(=O)(=O)c2ccccc2[N+](=O)[O-])c(OC)c1	/	/	17%	-25%	-4%	/
COc1ccc(C(=O)n2nc(C#N)c(C#N)c2N)cc1	/	/	/	-6%	-13%	/
Cc1cc(NC(=O)CSc2nnc(-c3ccncc3)n2N)ccc1Br	-7	-12%	-2%[38.3 µM]	3%[46.1 µM]	?	-89*
Cc1ccc(C(=O)NCCSCc2ccc(Cl)cc2Cl)cc1[N+](=O)[O-]	/	?	8%	-35%	?	-12
O=C1N=C(c2ccccc2)S/C1=C\c1cccs1	8	5.6µM*	7%[38.3 µM]	-8%[46.1 µM]	3.5µM*	38
COC(=O)/C=C/C(=O)Nc1ccc(O)c(Cl)c1	/	-13%	3%	-31%	13µM*	0
CCOc1ccc(NC(=O)C2CCC(CNc3c(N4CCOCC4)c(=O)c3=O)CC2)cc1 (configuration not stated)	-6	-18%	-1%[38.3 µM]	0%[46.1 µM]	8%	-3
COc1ccccc1N1CCN(/N=C/c2c(C)nn(-c3ccccc3)c2C)CC1	5	-4%	7%	-18%[46.1 µM]	-8%	-84*
COc1ccc(N2CCC(CNC(=S)Nc3c(C)cc(C)cc3C)C2)cc1 (configuration not stated)	/	/	/	-44%	/	/
O=C(Nc1ccccc1Cl)N1CCn2c(nc3ccccc32)C1	5	-14%	-17%[38.3 µM]	-4%[46.1 µM]	-37%	-111*
COc1ccc(-n2c(=O)c(CCc3ccccc3)nc3cncnc32)cc1	/	/	9%	/	?	/
Oc1cccc(CN2CCCCC2)c1	/	-6%	5%	9%	4%	1
CCCCn1c(SCC(=O)NC(C)CC)nc2ccc(N3CCOCC3)cc2c1=O (configuration not stated)	-6	?	11µM*	?	?	-24
Cc1ccccc1OCC(=O)Nc1ccc(Cc2ccncc2)cc1	/	18µM*	14%	-22%	?	?
Nc1nnc(SCCCC(=O)c2ccc(F)cc2)s1	0	-30%	-5%	15%	?	51
CCC1(C)N=C(c2ccc3c(c2)OCO3)CC(c2ccccc2O)N1 (configuration not stated)	-5	-8%	24%[38.3 µM]	-18%[46.1 µM]	-5%	24
Oc1ccc([C@@H]2CNCc3sccc32)cc1O	3	/	/	/	/	/
COc1ccc(-c2nnc(NC(=O)CSc3ccc(Cl)cc3)s2)cc1OC	/	-23%	?	-11%	8%	-24
O=C1Nc2ccccc2C(=O)C1(Cl)Cc1ccccc1 (configuration not stated)	-2	7.1µM*	6%[38.3 µM]	-6%[46.1 µM]	14µM*	36
COCc1cc(=O)[nH]c(Nc2nc(C)c3ccccc3n2)n1	7	-16%	25%[38.3 µM]	-5%[46.1 µM]	20µM*	-23
